biological target: LRRC15; test: pooled miR-30 sensor sort-seq; sequence = guide strand; conditions: shRNA
Note: reference of the scale not given here.

Row | Sequence | sensor-assay potency score (higher = more potent)
1 | TTGAGGTTGCTGCACTGGGAGA | -1.66
2 | TTGCTGAAGACATTGTCGGGTA | 0.015
3 | TTCTTCTCAATCCTCAGGGCGA | -1.09
4 | TTGGACAGGTAGAGTCTCTGGA | 0.0615
5 | TTGAGTTCAGTGATGTGCGTGT | 0.975
6 | AACAGCAACGTTGACATTGATG | -1.31
7 | TTCTTGCAGCAGCAACAGCCGA | -1.7
8 | TAACCTAGGCTGGTTGAGCAGG | -0.94
9 | TTGAGCAGGAGCCAGTTGCGGA | -0.932
10 | TTGTTGGACAGGTAGAGTCTCT | -0.632
11 | TCTTGCAGCAGCAACAGCCGAC | -0.387

biological target: LRRC19; test: as above; conditions: shRNA

Row | Sequence | sensor-assay potency score (higher = more potent)
12 | TTACTGTATTTGAACCTGCTTG | -0.499
13 | TATAGTAACATCTTTCTTGATA | -0.839
14 | TTCATGAATAATTTAGACCTTT | -0.134
15 | TTGATTATGAGGACTCAGCAAA | -0.795
16 | TATGTCTGTAGAACTCTTGTGT | 0.236
17 | TAACTGTCAACTACCGAGGAGT | -0.999
18 | TTTGATATTGTAGCTCTGCAGG | -1.09
19 | TATGTAACTGTCAACTACCGAG | -0.747
20 | TTATGTAAGATAGTAACCTTGT | 0.182
21 | TAAACTGTAGTGATCCTGCATT | -0.636
22 | TTCTGCTTCATGCTCTTCCAGG | -0.767

biological target: LRRC1; test: as above; conditions: shRNA

Row | Sequence | sensor-assay potency score (higher = more potent)
23 | TTTCGTAATTTGACTAGCTGGA | 0.0536
24 | TAGTTTTCCAATGCCATCCGGA | -0.337
25 | TTTTGTTTGAGTCCAGTCCTTT | -0.559
26 | TTTCTGTAAGAACTAACTCAGT | -0.926
27 | TTCTTCTAGTCTTCGCAGCTGG | -0.37
28 | TTGACAGCACGCTCGTTCCAGG | -1.01
29 | TCTGTTGACAGCACGCTCGTTC | 0.237
30 | TTGCCTGTGACACCTCTGCAGG | -1.09
31 | TAGCTGGAAAAATTGCTCGGGC | -0.498
32 | TCTCTTGACAAGTAGGTTCAGA | -0.443
33 | TTTTCTGTAAGAACTAACTCAG | -0.115
34 | TTCTAGTCTTCGCAGCTGGGTA | -0.92

biological target: LRRC45; test: as above; conditions: shRNA

Row | Sequence | sensor-assay potency score (higher = more potent)
35 | TGCAGCTTCCTGCTGCTCCAGC | -1.24
36 | TTATCAATAGTCTCCATCAAGT | -1.42
37 | TGACATGCTGGTCATCTCCTGC | -0.943
38 | ATGCTGGTCATCTCCTGCCTGG | -1.52
39 | TTCTGCAGGAAGCTCGCCCTCT | -0.654
40 | AATAGTCTCCATCAAGTCGAGG | -1.73

From the OligoGym collection
